Imprint erasure: inducers of genomic imprint erasure in mouse ES cells; Potency, µM (doses to about 60.7 µM), for the others: at the highest dose activity change, positive = activation, actives largely listed as activators; hit rate 0.02% among 110,000; mouse ES Peg3-LacZ reporter, beta-gal luminescence, 40 h
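Each well holds 300 Peg3LacZ-Neo (maternal) female ES cells incubated 40 h at 37C, 5% CO2. LacZ is measured by BetaGlo luminescence, with AC50 and maximum efficacy derived from dose-response curves.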
p53ts 39C tox: cytotoxicity in p53ts cells at nonpermissive temperature. Potency, µM (doses to about 46.1 µM), inactives show at the top dose activity change, negative = cell killing, usual class: cytotoxic. hit rate 1.5% among 130,000. H1299-p53A138V viability at 39C, ATP luminescence, 24 h; note: % is set by controls: 0 for no effect and ±100 for the full control effect; nearly all actives have a fitted effect of over 55% in size
p53ts 32C tox: kills p53ts cells at the permissive temperature; hit rate 0.93% among 130,000; H1299-p53A138V at 32C, ATP luminescence viability, 24 h; Potency, µM (top dose mostly 46.1 µM), inactives show at the top dose activity change, negative = cytotoxicity, usual class: cytotoxic;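 note: 0% = DMSO and -100% = full killing by reference compound; nearly all actives have a fitted effect of over 55% in size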
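H1299-p53 A138V cells (temperature-sensitive p53) exposed 24 h to up to 46 uM compound at 32C, where p53 is wild-type in conformation. Viability read as ATP luminescence and normalised to DMSO and 100 uM tamoxifen. AC50 fitted with the Hill equation.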
IkB signaling: inhibitors of IkB signaling in ABC-DLBCL cells; Potency, µM (top dose mostly 57.1 µM), for the others: at the highest dose IkBa stabilization activation; hit rate 0.04% among 110,000; ABC-DLBCL IkBa-CBG/CBR dual luciferase ratio, 4 h; response scale: scaled: untreated 0%, proteasome inhibitor 100%; AID 445; active = well fitted curve in the direction sought with a large enough effect in the signal ratio, not every such curve was filed as active; inconclusive = small, poorly fitted or top-dose-only effect, or a change in a side signal; the % refers to the signal ratio;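 note: the direction sought is a rising ratio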
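Curves were fitted separately to fusion (green), unfused (red) and ratio luminescence, then classed by r2, magnitude and activity. Cells: OCI-Ly3, 4 h compound plus doxycycline at 37C; 10 uM MG-132 defined full response.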
Starred values were filed as active, the others as inactive; u = inconclusive; x = no result shown; ! = not confirmed by another sample; [ ] = another dose, or the depositor's remark. In the library only some 1.6% were active in any assay of this set; here they are far more common. Unless noted, calls come from the whole dose curve; as a rule, active = well fitted curve in the direction sought with a large enough effect; inconclusive = small, poorly fitted or top-dose-only effect, or another doubt; inactive = no such curve, though single readings can be large; an effect the other way counts as inactive or inconclusive. Potency is the fitted concentration of half-maximal effect.

SMILES	Imprint erasure	p53ts 39C tox	p53ts 32C tox	IkB signaling
O=C(Nc1ccc(CN2CCOCC2)cc1)c1ccccc1F	x	-19%	u	x
CN(C(=O)c1cccc(N2C(=O)C3CC=CCC3C2=O)c1)C1CCCCC1 (configuration not stated)	u	7%	-9%	0%
O=C1c2ccccc2C(=O)C1c1ccc2ccccc2n1	9%	2.5µM*	u	u
Cc1csc(=NC(=O)c2ccccc2)n1C	x	-21%	-25%	x
NC[C@@H]1O[C@H](c2ccccc2)Cc2c1ccc(O)c2O	-37%	u	u	1%
CNCCC=C1c2ccccc2CCc2ccccc21	-36%	20µM*!	20µM*!	0%[11.4 µM]
COc1ccc(Nc2cc(C(=O)NCCCN(C)C3CCCCC3)c3ccccc3n2)cc1	-12%[10.9 µM]	13µM*	-5%	-2%
Nc1ncnc2nc[nH]c12.Nc1ncnc2nc[nH]c12.[Cl][Pt]([Cl])([Cl])[Cl]	x	x	x	1%[11.4 µM]
O=[N+]([O-])c1cccc(C(F)(F)F)c1	10%	-9%	18%[1.84 µM]	-1%
COc1ccc(C(=O)Nc2nc(C)c(C(=O)N(C)C)s2)cc1OC	-46%	-20%	13µM*	0%
O=C(N/N=C/c1c[nH]c2ccccc12)c1cc(-c2cccc3ccccc23)n[nH]1	x	14%	3%	x
CN1C(=O)CSc2ccc(NC(=O)N3CCc4ccccc43)cc21	-45%	u	10µM*	u
O=C(Nc1ccc(N2CCCC2)cc1)c1cccc(F)c1	-85%	5µM*	7.9µM*	u
C=CC(C1=CC(=O)C(OC)=C(OC)C1=O)c1ccccc1 (configuration not stated)	-42%	-86%	u	x
CCCCCOC(=O)c1[nH]c2c(c1C)C(=O)C(C(=O)OC)C(C)C2 (configuration not stated)	2%	-9%	-11%	u
COc1cc([C@H](O)CO)ccc1O	x	13%	3%	-2%
O=C(Nc1ccc2c(c1)nc1n2CCOC1)c1ccccc1	-52%	16µM*	13µM*	u
CSc1ccc(CNC(=O)C2CCCN(S(=O)(=O)N(C)c3ccc(F)cc3)C2)cc1 (configuration not stated)	-5%[10.9 µM]	21%	-3%	u
Nc1cc(C2CCCC2)nn1-c1ccccc1	-84%	u	13µM*	1%
CN(C)c1ccc(-c2nc(N3CCNCC3)c3ccccc3n2)cc1	-65%	10µM*	13µM*	-5%[11.4 µM]
CCCCOC(=O)c1ccc(NC(=O)c2sc3nc(C)cc(C)c3c2N)cc1	-12%[10.9 µM]	u	16µM*	u
CCc1nnc(SCC(=O)N(C)c2ccccc2)c2cc3sccc3n12	-9%[10.9 µM]	25µM*	-1%	u
Fc1ccc(-n2ncc3c(NCCCN4CCOCC4)ncnc32)cc1	24%[10.9 µM]	u	-8%	0%
Cc1nc(NC(=O)c2cc3c(s2)CCCCC3)sc1C(=O)N(C)C	1%	-23%	-14%	u
[O-][n+]1c(CN2CCCCC2)nc2cccc3c2c1-c1ccccc1-3	18%[10.9 µM]	2%[9.22 µM]	-2%[9.22 µM]	1%[11.4 µM]
SMILES	Imprint erasure	p53ts 39C tox	p53ts 32C tox	IkB signaling
O=C(Nc1cc(Cl)cc(Cl)c1)c1ccc(F)c(S(=O)(=O)NC2CCCC2)c1	-15%[10.9 µM]	13µM*	u	-3%
C=CCN1CCc2c(cc(O)c(O)c2Br)[C@H](c2ccccc2)C1	x	-13%	-11%	5%
COc1ccc(Cn2c(SCC(N)=O)nc3c(sc4ccccc43)c2=O)cc1	11%[10.9 µM]	13µM*	-9%	u
CC(C)c1ccccc1S(=O)(=O)c1cc(N)c2ncccc2c1[N+](=O)[O-]	-22%	3.2µM*	11%	x
O=C(Nc1ccc(N2CCCC2)cc1)c1ccccc1F	x	-16%	u	x
CN(Cc1ccccc1)c1nc2c(c(=O)[nH]c(=O)n2C)n1C	-1%	9%	-2%	0%
O=C(NCCN1CCOCC1)c1cc2ccccc2o1	x	-2%	-2%	-3%
O=C(OCC(=O)N1CCCCCC1)c1n[nH]c(=O)c2ccccc12	-14%	-2%	-3%	0%
COC(=O)c1ccc(CSc2nc(N)cc(N)n2)cc1	-20%	u	13µM*	-1%
CCCN1CCN(CCCNC(=O)c2cc3c(s2)-c2ccccc2OC3)CC1	-12%[10.9 µM]	u	-17%	u
CCCCOc1ccc(C(=O)Nc2cccc(C)n2)cc1	3%	16µM*	13µM*	u

Source: PubChem
